Reference: PubChem BioAssay
A number with no mark means an inactive call. How the calls were made is not given here.

Target: Pantothenate synthetase (Mycobacterium tuberculosis (strain ATCC 25618 / H37Rv)) (UniProt P9WIL5)
Test: Coupled enzyme confirmation of inhibitors against recombinant Mtb PanC (AID 375);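 further: 0% = full reaction with vehicle and 100% = no enzyme background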
Conditions: coupled enzyme assay; at 10 µM, stronger effect = higher value

Pantothenate synthetase (Mycobacterium tuberculosis (strain ATCC 25618 / H37Rv)), sequence (P9WIL5 whole entry, looked up): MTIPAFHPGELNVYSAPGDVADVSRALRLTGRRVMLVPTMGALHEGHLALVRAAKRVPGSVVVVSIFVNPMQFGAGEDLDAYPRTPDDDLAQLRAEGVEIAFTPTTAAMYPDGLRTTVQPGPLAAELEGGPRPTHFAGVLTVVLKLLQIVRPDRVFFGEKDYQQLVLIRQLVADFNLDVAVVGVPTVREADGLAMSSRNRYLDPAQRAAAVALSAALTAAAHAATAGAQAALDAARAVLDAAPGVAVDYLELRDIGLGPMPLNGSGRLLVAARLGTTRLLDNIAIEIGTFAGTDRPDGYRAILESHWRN

Row | SMILES | inhibition
1 | CCn1nnnc1SCC(=O)Nc1nc(-c2cccs2)cs1 | 0%
2 | CCC(C)c1ccc(NC(=O)c2cccnc2)cc1 (stereo not given) | 9%
3 | CN(C)CCC=C1c2ccccc2CCc2ccccc21 | 0%
4 | CCOC(=O)c1cccc(NC(=O)CSc2nnc(-c3cccnc3)n2C)c1 | 7%
5 | Cc1ccc(-c2ccc(=O)n(CCC(=O)NCCN3CCCCC3C)n2)cc1 (stereo not given) | 0%
6 | C[C@]12CCC(=O)C=C1CC[C@@H]1[C@@H]2[C@@H](O)C[C@@]2(C)[C@H]1CC[C@]2(O)C(=O)CO | 0%
7 | CC(n1cnnn1)C12CC3CC(CC(C3)C1)C2 (stereo not given) | 8%
8 | Cc1cc(NC(=O)CSc2ccc3nnc(-c4cccc(F)c4)n3n2)no1 | 0%
9 | CCOc1ccc(C(=O)Cc2ccc3oc(C(=O)O)cc3c2)c(O)c1 | 7%
10 | O=C(OCCCN1CCCC1)C1(c2ccccc2)CCCC1 | 1%
11 | CCN(CC)CCn1c(OC)cc(=O)[nH]c1=O | 0%
12 | Cc1ccc(CNc2cc(-c3nn4c(C)nnc4s3)ccc2C)s1 | 4%
13 | Nc1c(C(=O)NCc2ccco2)nnn1Cc1ccccc1 | 2%
14 | C[C@@H]1C[C@H]2[C@@H]3C[C@H](F)C4=CC(=O)C=C[C@]4(C)[C@@]3(F)[C@@H](O)C[C@]2(C)[C@@]1(O)C(=O)CO | 0%
15 | Clc1ss/c(=N\c2ccccn2)c1Cl | 0%
16 | Nn1c(SCC(=O)Nc2ccc3c(c2)OCCO3)nnc1C(F)(F)F | 4%
17 | CN1CCN(S(=O)(=O)c2ccc(NC(=O)c3ccc(F)cc3)cc2)CC1 | 0%
18 | Cc1cc(Nc2ccc(N3CCC(C)CC3)cc2)n2ncnc2n1 | 0%
19 | CCOC(=O)N1CCN(c2c(N3CCN(c4ccccn4)CC3)c(=O)c2=O)CC1 | 0%
20 | CC(C)NC(=O)c1ccccc1NC(=O)CCS(=O)(=O)Cc1ccccc1 | 2%
21 | CCOC(=O)C1=C(CN2CCOCC2)NC(=O)NC1c1cc(C)ccc1C (stereo not given) | 2%
22 | N#CC1=C(SCC(=O)NC23CC4CC(CC(C4)C2)C3)NC(=O)C(C#N)C12CCCCC2 (stereo not given) | 0%
23 | O=C(CCN1C(=O)c2ccccc2C1=O)OCN1C(=O)c2ccccc2C1=O | 5%
24 | Cc1ccc(NC(=O)CSc2nnc(CSc3nc(C)cc(C)n3)n2Cc2ccco2)c(C)c1 | 0%
25 | CCOc1cc(-c2nc(-c3ccc(C)nc3OCC)no2)cc(OCC)c1OCC | 0%

Row | SMILES | inhibition
26 | O=c1oc2ccccc2cc1NCc1ccccc1O | 0%
27 | N#CC1=C(SCC(=O)NC2CCCCC2)NC(=O)CC1c1ccco1 (stereo not given) | 8%
28 | Cc1ccc(NC(=O)CC2Nc3ccccc3NC2=O)cc1Cl (stereo not given) | 0%
29 | CCC(c1c(C)n(C)n(-c2ccccc2)c1=O)c1c(C)n(C)n(-c2ccccc2)c1=O | 1%
30 | Cc1cc(C)c2nc(C(F)(F)F)nc(NCCCN3CCCC3=O)c2c1 | 0%
31 | COc1ccc(CC(=O)NC2CCN(CC(=O)Nc3ccc4c(c3)OCCO4)CC2)cc1OC | 0%
32 | COc1ccc(C2/C(=C(/O)c3ccccc3)C(=O)C(=O)N2c2ncccn2)cc1OC (stereo not given) | 2%
33 | C=CCC1(O)C(=O)Nc2ccccc21 (stereo not given) | 0%
34 | COc1ccccc1N1CCN(C(=O)C2CCCO2)CC1 (stereo not given) | 0%
35 | O=C1OCCC1Sc1ncnc2sccc12 (stereo not given) | 0%
36 | COc1nc(Oc2ccc(=O)n(C)n2)nc(N(C)C)n1 | 4%
37 | Cn1c(=O)c(-c2ccccc2)nn2c3ccccc3nc12 | 0%
38 | CCOC(=O)Cc1csc(NC(=O)CSc2nnc(C)n2C)n1 | 0%
39 | CS(=O)(=O)N1CCN(CC2CC3C=CC2C3)CC1 (stereo not given) | 8%
40 | CN(Cc1cccs1)c1ncnc2sccc12 | 0%
41 | CCCCNc1cc(C)oc(=O)c1C(C)=O | 4%
42 | Cc1ccc2cc(C(c3nnnn3C3CCCC3)N3CCN(c4ccc(F)cc4)CC3)c(=O)[nH]c2c1 (stereo not given) | 6%
43 | CCCCCCNS(=O)(=O)c1ccc(Cl)s1 | 2%
44 | CCCCc1nc2n[nH]c(N)c2c2c1CCCC2 | 0%
45 | CCOC(=O)/C=C1\SCC(=O)N1Cc1ccc(Br)cc1 | 0%
46 | Cc1ccccc1-c1nc(CS(=O)(=O)CC(=O)NCc2ccccc2)c(C)o1 | 0%
47 | CC(=O)c1cc(F)c(N2CCN(C(=O)Cc3ccccc3)CC2)cc1C | 0%
48 | CCCS(=O)(=O)N1CCCC(C(=O)NC2CCCC(C)C2C)C1 (stereo not given) | 0%
49 | Cc1ccc2c(c1)CCCN2C(=O)C1CCCO1 (stereo not given) | 5%
50 | O=C(CN1CCSCC1)N1CCc2[nH]c3ccc(Br)cc3c2C1 | 0%

Row | SMILES | inhibition
51 | CCNC(=O)CC1C(=O)N(c2ccccc2)C(=O)N1Cc1ccc(OC)cc1 (stereo not given) | 0%
52 | COCCn1c(Sc2nc(C)cs2)nc2c1c(=O)[nH]c(=O)n2C | 0%
53 | Cc1ccc(-n2ncc3c(N4CCN(c5ccccc5)CC4)ncnc32)c(C)c1 | 0%
54 | C=C(C)c1cccc(C(C)(C)NC(=O)Nc2ncccn2)c1 | 0%
55 | CCn1c(SCC(=O)C(C)(C)C)nnc1-c1cnccn1 | 0%
56 | COc1ccccc1S(=O)(=O)n1cc(Cc2ccccc2)c(N)n1 | 0%
57 | S=c1[nH]nc(Cc2ccccc2)n1-c1ccccc1 | 1%
58 | COc1ccc(OC)c(C2/C(=C(\O)c3ccc4c(c3)OCCO4)C(=O)C(=O)N2CCCN(C)C)c1 (stereo not given) | 0%
59 | Cc1onc(-c2c(Cl)cccc2Cl)c1C(=O)N1CCc2ccccc21 | 0%
60 | CC(=O)c1cc(-c2ccccc2)n(CC(=O)N2CCC(N3CCCCC3)CC2)c1C | 0%
61 | COc1ccccc1C1c2c(oc3ccc(Cl)cc3c2=O)C(=O)N1c1cc(C)on1 (stereo not given) | 0%
62 | COCC(=O)Nc1c(C(=O)Nc2ccccc2OC)oc2ccccc12 | 1%
63 | Fc1cccc2sc(Nc3nnc(-c4ccco4)o3)nc12 | 8%
64 | COc1ccc(-c2cc(C(=O)NCCc3ccccc3)no2)cc1OC | 4%
65 | Cc1cccc(NC(=O)c2ccc3ccccc3n2)n1 | 0%
66 | CCN(CC)S(=O)(=O)c1ccc2c(c1)c(=O)c(C(=O)NCCOC)cn2C | 1%
67 | CC(=O)c1ccc(NC(=O)CSc2nnc(-c3ccoc3C)n2Cc2ccccc2)cc1 | 0%
68 | COCCCNC(=O)CCc1nc2cccnc2n1Cc1ccc(OC)cc1 | 0%
69 | CC1=C(C(=O)Nc2ccccc2)C(c2ccccn2)n2nc(CCCO)nc2N1 (stereo not given) | 7%
70 | Cc1cc(/C=N\O)c(C)n1-c1ccncc1 | 0%
71 | c1ccc(CCc2nc(-c3cccnc3)no2)cc1 | 0%
72 | CCCCCn1c(CN2CCN(C(=O)OCC)CC2)nc2c1c(=O)[nH]c(=O)n2C | 3%
73 | CCN(CC)C(=O)CN(c1cc(Cl)ccc1OC)S(C)(=O)=O | 0%
74 | COc1ccc2nc(CC(C)(C)CC(=O)O)c[n+]([O-])c2c1 | 10%
75 | CCC(C(=O)N1CCc2cc(OC)c(OC)cc2C1)c1ccccc1 (stereo not given) | 0%

Row | SMILES | inhibition
76 | COc1ccc(N2CCN(CCCNC(=O)CC3Oc4ccc(C)cc4NC3=O)CC2)cc1 (stereo not given) | 0%
77 | NS(=O)(=O)c1cc2c(cc1Cl)NC=NS2(=O)=O | 3%
78 | CC(C)(C)NCC(O)COc1cccc2c1C[C@H](O)[C@H](O)C2 (stereo not given in full) | 0%
79 | CCCn1c(NC(=O)C2COc3ccccc3O2)nc2ccccc21 (stereo not given) | 0%
80 | CC(C)OC(=O)c1ccc(NC(=O)C2C3CC4OC(=O)C2C4C3)cc1 (stereo not given) | 7%
81 | COc1ccc(NC(=O)CN(c2cc(C)cc(C)c2)S(=O)(=O)c2c(C)noc2C)cc1OC | 0%
82 | O=C(Nc1ccc2c(c1)OCCO2)C1CCCN(S(=O)(=O)c2cnc[nH]2)C1 (stereo not given) | 0%
83 | Cc1ncc(CSc2nc3ccccc3[nH]2)c(N)n1 | 5%
84 | CC(=O)N1CCc2cc(S(=O)(=O)NC(C(=O)NCc3ccccc3)C(C)C)ccc21 (stereo not given) | 3%
85 | O=C(CCCc1cccs1)Nc1nc2c(s1)CCCC2 | 2%
86 | O=C(Cn1cnc2ccccc2c1=O)NCCC(=O)N1CCN(Cc2ccccc2)CC1 | 0%
87 | COC(=O)CSC1=NS(=O)(=O)c2ccccc21 | 0%
88 | CCOC(=O)CN1CC23C=CC(O2)C(C(=O)Nc2ccc(OC)cc2OC)C3C1=O (stereo not given) | 0%
89 | Cc1ccc(-c2nnn(CC(=O)N(CC(=O)NC3CCCCC3)c3cnc4ccccc4c3)n2)o1 | 8%
90 | COc1cccc(Nc2nnc(SCC(=O)N3CC(C)OC(C)C3)s2)c1 (stereo not given) | 2%
91 | CC(C)COC(=O)NCC12C=CC(O1)C1C(=O)N(c3ccc(Cl)cc3)C(=O)C12 (stereo not given) | 0%
92 | Cc1nnc(SCC(=O)N2CC(=O)Nc3ccccc32)n1-c1ccccc1 | 2%
93 | COC(=O)c1ccc2c(c1)C(=O)N(C1CCCCC1)C2=O | 9%
94 | CC(=O)N(C(C)=O)c1cccc2c(N(C(C)=O)C(C)=O)cccc12 | 1%
95 | O=C(CN1C(=O)c2ccccc2C1=O)Nc1ccc(S(=O)(=O)NCC2CCCO2)cc1 (stereo not given) | 0%
96 | COc1ccc(N2CCN(Cc3nc(-c4ccc(Cl)cc4Cl)no3)CC2)cc1 | 6%
97 | CN(Cc1ccc(-n2cccn2)cc1)C(=O)c1cnn2c1NC(c1ccco1)CC2C(F)(F)F (stereo not given) | 0%
98 | O=S(=O)(Nc1nc2ccccc2nc1NCc1ccco1)c1ccc(Cl)cc1 | 0%
99 | O=C(NC1(C(F)(F)F)NC(=O)N(Cc2ccco2)C1=O)c1cccnc1 (stereo not given) | 11%
100 | CCn1c(CSc2nc(C)cc(C)n2)nnc1SCC(=O)Nc1ccccc1 | 5%
